Mac1 fbg inh – inhibitors of CD11b/CD18 adhesion to fibrinogen, primary screen, K562 cells, luminescence. actives 0.54% (n = 93,000). inhibition, % at 10 µM. ATPlite luminescence; Mn2+ added to activate the integrin;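 active means primary inhibition of 50% or more at 10 µM, then 40% or more on retest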
PTK2B oligo ant – antagonists of Pyk2 self-association, primary screen, Q293 cells, FERM NanoBiT luminescence, HTS; Protein-tyrosine kinase 2-beta (Homo sapiens), Q14289; active compounds read low; z-score (the deposit names both 25 µM and 10 µM); AID 1347419, 2020; actives 0.83% (n = 99,000);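 active means Z-score of -3 or lower, scaled per plate to the spread of control and sample wells; inactive means z-score above -3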;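 further: negative z-score means lost luminescence so less FERM oligomerization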
FAK inh – FAK kinase inhibitors, primary screen, biochemical; actives 0.84% (n = 97,000); inhibition, %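 (tested at 7 µM)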; Focal adhesion kinase 1 (Homo sapiens), Q05397; biochemical FAK kinase activity assay; AID 727, 2007; in the data active means inhibition above about 19%;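 further: 0% = DMSO and 100% = reference compound high control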
hDAT+cocaine – changed hDAT dopamine uptake under cocaine IC80, either direction, primary screen, cocaine antagonist project, cell-based, LLC-PK1 hDAT, [14C]-dopamine uptake, MLSMR; Sodium-dependent dopamine transporter (Homo sapiens), Q01959; LLC-PK1 hDAT cells, [14C]-dopamine uptake with cocaine IC80; actives deviate in either direction; B-score at 10 µM; actives 1.3% (n = 110,000); AID 449768, 2010;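 active means Z score or B-score, a plate-position-corrected score, falls beyond the plate's 99.7% confidence bounds, in either direction; inactive means both scores lie inside the 99.7% bounds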;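 further: scored against the spread of the other compound wells on the same plate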
Target sequence (Q01959 whole entry, looked up): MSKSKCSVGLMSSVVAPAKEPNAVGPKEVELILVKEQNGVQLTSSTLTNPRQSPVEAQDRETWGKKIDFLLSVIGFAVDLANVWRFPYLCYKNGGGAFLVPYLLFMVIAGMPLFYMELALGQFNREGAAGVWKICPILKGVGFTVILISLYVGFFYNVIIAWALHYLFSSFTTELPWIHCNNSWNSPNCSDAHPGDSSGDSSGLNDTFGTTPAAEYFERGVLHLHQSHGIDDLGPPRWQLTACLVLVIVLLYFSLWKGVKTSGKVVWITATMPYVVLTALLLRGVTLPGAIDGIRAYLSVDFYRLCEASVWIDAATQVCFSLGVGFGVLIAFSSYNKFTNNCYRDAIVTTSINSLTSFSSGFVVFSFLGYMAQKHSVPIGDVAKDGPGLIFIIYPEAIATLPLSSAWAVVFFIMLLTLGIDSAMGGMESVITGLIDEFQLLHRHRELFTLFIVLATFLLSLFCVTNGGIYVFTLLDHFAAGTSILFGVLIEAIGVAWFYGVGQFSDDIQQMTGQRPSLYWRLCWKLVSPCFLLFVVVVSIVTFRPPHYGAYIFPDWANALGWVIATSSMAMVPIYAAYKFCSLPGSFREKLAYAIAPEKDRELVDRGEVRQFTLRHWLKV
Mac1 fbg enh – enhancers of CD11b/CD18 adhesion to fibrinogen, primary screen, K562 cells, luminescence; Integrin beta-2 (Homo sapiens) + Integrin alpha-M (Homo sapiens), P05107+P11215; ATPlite luminescence; activation, % at 10 µM; actives 0.07% (n = 93,000); AID 1499, 2009;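 active means 10 µM primary screen giving 50% or more activity, confirmed by 40% or more on retest at that dose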
D1 allo mod – D1 CRE-luciferase signal change, two-sided – cell-based, HEK293 D1, dopamine EC30, D1 allosteric modulator project, primary screen; D(1A) dopamine receptor (Homo sapiens), P21728; dopamine EC30 potentiation; actives deviate in either direction; B-score at 10 µM; actives 5.9% (n = 58,000); AID 641, 2007;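 active means luminescence count or its row- and column-corrected plate score outside the 99.7% band of the plate's sample wells, on either side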
D1 mod confirm – D1 receptor positive allosteric modulators, retest, confirmation, cell-based, HEK293 D1, CRE-luciferase, duplicate. AID 642, 2007. shares compounds with D1 allo mod. luminescence at 10 µM. actives 88% (n = 2,200). dopamine EC30 potentiation; active compounds read high;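 active means luminescence in either of two replicates above the same-plate mean plus 3 SD of the low-dose dopamine control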
D1 no dopamine – D1 receptor agonism without dopamine, confirmation, mechanism study for D1 allosteric modulator project, cell-based, HEK293 D1, CRE-luciferase, secondary assay 1; luminescence, no dopamine; active compounds read high; AID 646, 2007; shares compounds with D1 allo mod; actives 0.8% (n = 1,900); luminescence at 10 µM; in the data active means luminescence above about 3900
Isoprot counter – alters isoproterenol CRE-luciferase response in HEK293 cells; shares compounds with D1 allo mod; HEK293 D1 CRE-luciferase, isoproterenol EC30 counter-screen; calls only at 10 µM; actives 63% (n = 2,200); AID 647;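 active means luminescence in either replicate above plate mean of wells with a partly effective reference agonist dose plus 3 SD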;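 further: isoproterenol raises cAMP through native beta-adrenoceptor Gs so signal bypasses D1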
Starred values were filed as active, the others as inactive; i = inactive; . = no result given; + = active, no number. The entries come from a sample that favours hits as a whole.

SMILES | Mac1 fbg inh | PTK2B oligo ant | FAK inh | hDAT+cocaine | Mac1 fbg enh | D1 allo mod | D1 mod confirm | D1 no dopamine | Isoprot counter
CCCNc1nc(Nc2ccc(C)cc2)nc(N2CCCC2)n1 | 26 | -0.35 | 1 | 0.033 | 0 | . | . | . | .
CC(C)(C)CC(=O)Nc1ccc(Nc2ccccc2)cc1 | 7 | -1.8 | -4 | -0.2 | -1 | . | . | . | .
Cn1cc(C(F)(F)F)nc1-c1ccc(OCC(O)CNCCOc2ccc(O)c(C(N)=O)c2)cc1 (configuration not stated) | . | . | . | -0.2 | . | . | . | . | .
O=c1[nH]c2cc3c(cc2cc1C(c1nnnn1C1CCCC1)N1CCSCC1)OCCO3 (configuration not stated) | 0 | 0.08 | -5 | . | 63 | 6.9* | 10448* | 1784 | i
Cc1cc(C(=O)Nc2ccc(S(=O)(=O)Nc3onc(C)c3C)cc2)c(C)o1 | 5 | 0.14 | -3 | 0.4 | -1 | 2.9* | 8272* | 1556 | +
O=C(COC(=O)/C=C/C(=O)OCC(=O)NC12CC3CC(CC(C3)C1)C2)NC12CC3CC(CC(C3)C1)C2 | 14 | . | . | . | 1 | . | . | . | .
COc1ccc(OC)c(-n2nnnc2SCC(=O)NCc2ccc3c(c2)OCO3)c1 | 6 | -0.47 | 2 | 0.58 | 7 | 1.6 | . | . | .
CCCN1Cc2cccc(C(=O)NCc3cccs3)c2C1=O | -21 | 0.09 | 3 | 0.46 | 5 | 18* | 24472* | 1580 | +
O=Cc1cn(-c2ccc(F)cc2)c2ccccc12 | . | -0.75 | . | . | . | . | . | . | .
CCNc1nc(NC(C)C)nc(N(C#N)CCOc2ccccc2)n1 | 29 | -2.1 | 1 | -0.36 | -3 | . | . | . | .
Brc1ccc2oc3c(N4CCOCC4)ncnc3c2c1 | -10 | 1.5 | . | -0.5 | 1 | 5.1* | 8996* | 1872 | +
O=C(c1ccc(Cl)c(S(=O)(=O)N2CCOCC2)c1)N1CCN(Cc2ccccc2)CC1 | . | 0.2 | -2 | 0.85 | . | . | . | . | .
CCOCCCn1c(=S)[nH]c2cc3c(cc2c1=O)OCO3 | 4 | -0.13 | . | . | 4 | -0.27 | . | . | .
CCOc1nc(C)ccc1-c1noc(-c2ccncc2)n1 | . | 0.27 | 0 | 2 | . | 18* | 11268* | 1692 | +
CCOC(=O)c1ccc2nc3c(cc2c1)CCS3 | -3 | 0.06 | 5 | 0.91 | 0 | 0.083 | . | . | .
CCCC(=O)Nc1c2c(nn1-c1ccc(OC)cc1)CS(=O)C2 (configuration not stated) | . | 0.35 | -2 | -1.2 | . | 3.2* | 5968 | 1700 | i
Cc1c(NS(=O)(=O)CC23CCC(CC2=O)C3(C)C)c(=O)n(-c2ccccc2)n1C (configuration not stated) | -16 | 0.39 | -1 | 0.78 | -5 | 3.3* | 6536 | 1760 | i
Nc1c(NC2CCCCC2)c2ccccc2oc1=O | -10 | 0.52 | 0 | 0.87 | -3 | . | . | . | .
Cc1onc(-c2ccccc2)c1C(=O)Oc1cccnc1 | -21 | -0.74 | -1 | 0.052 | 4 | 6.7* | 13128* | 1560 | +
Cc1cc(N)n2ncc(-c3cccc(Br)c3)c2n1 | 9 | -1.4 | 6 | 1.2 | -5 | 6.4* | 10808* | 1672 | +
COc1ccc(/C=N/N=C2/NC(=O)C(c3ccccc3)(c3ccccc3)S2)cc1 | -5 | -0.04 | -1 | -0.018 | 0 | . | . | . | .
CCOC(=O)Cc1nnc(NC(=O)c2ccccc2OCC)s1 | . | -1.2 | . | 1.8 | . | 2.7* | 8096* | 1648 | +
CCOC(=O)C(C(=O)Nc1ccc(C)cc1)C1CCCCC1 (configuration not stated) | -24 | -1.5 | 1 | 0.43 | -7 | . | . | . | .
Cc1ccc(NC(=O)c2cccc(OCc3c(C)noc3C)c2)c(C)c1 | 0 | 0.1 | -4 | -0.0029 | 0 | 4.6* | 5064 | 1592 | i
Cc1cccc(OCC(=O)N/N=C\c2cc3c(cc2[N+](=O)[O-])OCO3)c1C | -2 | -0.39 | 2 | -0.45 | -3 | . | . | . | .
SMILES | Mac1 fbg inh | PTK2B oligo ant | FAK inh | hDAT+cocaine | Mac1 fbg enh | D1 allo mod | D1 mod confirm | D1 no dopamine | Isoprot counter
COC(CNC(=O)C1CC(=O)N(CCc2ccccc2)C1)OC (configuration not stated) | 3 | 0.16 | 1 | 0.34 | 4 | . | . | . | .
COC(=O)c1ccc(Oc2nc(Nc3ccc(C)c(C)c3)nc(N(C)C)n2)cc1 | 1 | -1.2 | 0 | 1.9 | -6 | . | . | . | .
O=C(c1cccc2ccccc12)N1CCN(CC2CC=CCC2)CC1 (configuration not stated) | 17 | 0.15 | -1 | -0.32 | 4 | 4.6* | 5828 | 1612 | i
Cc1cc(=O)oc2c1ccc1oc(/C(=N/O)c3ccccc3)c(C)c12 | . | -3.7* | 3 | 0.11 | . | 5.2* | 7656* | 1496 | +
CCOC(=O)c1ccc(CC(=O)c2ccc(O)cc2O)o1 | 2 | -2.7 | -1 | -0.73 | -1 | . | . | . | .
CCc1noc2c1/C(=N\O)CC(c1ccccc1)C2 (configuration not stated) | -4 | -0.63 | -8 | -0.24 | -2 | 17* | 25792* | 1744 | +
CN1CC(c2ccccc2Cl)C2(COc3ccccc3C2=O)C12C(=O)Nc1ccccc12 (configuration not stated) | . | -2.9 | -10 | 0.26 | . | . | . | . | .
CCOC(=O)c1sc(N)c(C(=O)OCC)c1COC(=O)C1CC(=O)N(Cc2ccco2)C1 (configuration not stated) | 14 | -0.02 | 0 | 0.25 | 6 | 6.1* | 8580* | . | +
COc1ccc2nc(NC(=O)CCc3nc(-c4ccccc4F)no3)sc2c1 | -7 | 0.99 | 0 | -0.9 | 44 | 8.3* | 7800 | 1704 | i
N#CCSc1nc(N)c(C#N)c(C2CCCCC2)c1C#N | . | -0.83 | 3 | -1.6 | . | 9* | 13172* | . | +
CC1C=Cc2ccccc2N1C(=O)c1ccccc1 (configuration not stated) | 2 | 2.6 | 0 | -0.44 | -3 | 4* | 9976* | 1476 | i
Cc1cc(C)n2nc(SC(C)C(=O)NCc3ccco3)nc2n1 (configuration not stated) | 25 | 0.23 | -2 | 0.025 | 1 | 7.1* | 6820 | 1844 | i
